# Measurements: the supplement of paper PMC8728848
# This is one part of a sample in which the strongest signals are shown more often than they occur.
# What was measured:
# Assay in all cases: glycan array binding signal (z-score within array); higher = stronger binding
# Details in all cases: glycan notation: IUPAC condensed, linker removed
# [1] = target: Fuc(a1-2)Gal(b1-4)GlcNAc(b1-2)Man(a1-3)[Fuc(a1-2)Gal(b1-4)GlcNAc(b1-2)Man(a1-6)]Man(b1-4)GlcNAc(b1-4)GlcNAc
# Procedure, shortened: (§1)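 Glycan array binding is given as a within-array Z-score, which can be read as non-binding when negative. The arrays, 3228 of them, came from the Consortium for Functional Glycomics database and were retained only where the protein sequence was available. Z-scores were averaged across arrays of the same protein sequence at different concentrations or buffers and across linkers.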
# [2] = target: Fuc(a1-2)Gal6S(b1-4)Glc6S
# Procedure, shortened: as §1
# [3] = target: Fuc(a1-2)[Gal(a1-4)]Gal(b1-4)GlcNAc
# Procedure, shortened: as §1
# [4] = target: Fuc(a1-3)[Gal3S(b1-4)]Glc6S
# Procedure, shortened: as §1
# [5] = target: Fuc(a1-3)[Gal3S(b1-4)]GlcNAc6S
# Procedure, shortened: as §1
# [6] = target: Fuc(a1-3)[GalNAc(b1-4)]GlcNAc
# Procedure, shortened: as §1
# Fuc(a1-4)GlcNAc = target: Fuc(a1-4)GlcNAc
# Procedure, shortened: as §1
# [7] = target: Gal(a1-3)Gal(b1-4)[Fuc(a1-3)]GlcNAc
# Procedure, shortened: as §1
# Gal(b1-3)Gal = target: Gal(b1-3)Gal
# Procedure, shortened: as §1
# [8] = target: Gal(b1-3)GalNAc(b1-4)Gal(b1-4)Glc
# Procedure, shortened: as §1
# [9] = target: Gal(b1-3)GlcNAc(b1-2)Man(a1-3)[Gal(b1-3)GlcNAc(b1-2)Man(a1-6)]Man(b1-4)GlcNAc(b1-4)[Fuc(a1-6)]GlcNAc
# Procedure, shortened: as §1
# [10] = target: Gal(b1-3)GlcNAc(b1-3)Gal(b1-4)Glc
# Procedure, shortened: as §1
# [11] = target: Gal(b1-3)[Fuc(a1-4)]GlcNAc(b1-3)Gal(b1-4)GlcNAc
# Procedure, shortened: as §1
# [12] = target: Gal(b1-4)GalNAc(a1-3)[Fuc(a1-2)]Gal(b1-4)GlcNAc
# Procedure, shortened: as §1
# [13] = target: Gal(b1-4)GlcNAc(b1-6)Gal(b1-4)GlcNAc
# Procedure, shortened: as §1
# Gal3S(b1-3)GlcNAc = target: Gal3S(b1-3)GlcNAc
# Procedure, shortened: as §1
# Gal3S(b1-4)Glc6S = target: Gal3S(b1-4)Glc6S
# Procedure, shortened: as §1
# [14] = target: Gal3S(b1-4)[Fuc(a1-3)]Glc
# Procedure, shortened: as §1
# Gal3S4S(b1-4)GlcNAc = target: Gal3S4S(b1-4)GlcNAc
# Procedure, shortened: as §1
# Gal3S6S(b1-4)GlcNAc6S = target: Gal3S6S(b1-4)GlcNAc6S
# Procedure, shortened: as §1
# Glc(a1-4)Glc = target: Glc(a1-4)Glc
# Procedure, shortened: as §1
# Glc(a1-6)Glc(a1-6)Glc = target: Glc(a1-6)Glc(a1-6)Glc
# Procedure, shortened: as §1
# GlcA(b1-3)Gal = target: GlcA(b1-3)Gal
# Procedure, shortened: as §1
# [15] = target: GlcNAc(b1-3)Gal(b1-4)GlcNAc(b1-3)Gal(b1-4)GlcNAc
# Procedure, shortened: as §1
# GlcNAc(b1-4)GlcNAc = target: GlcNAc(b1-4)GlcNAc
# Procedure, shortened: as §1
# [16] = target: GlcNAc(b1-4)GlcNAc(b1-4)GlcNAc
# Procedure, shortened: as §1
# [17] = target: GlcNAc(b1-6)Gal(b1-4)GlcNAc
# Procedure, shortened: as §1
# [18] = target: Man(a1-2)Man(a1-2)Man(a1-6)[Man(a1-3)]Man
# Procedure, shortened: as §1
# [19] = target: Neu5Ac(a2-3)Gal(b1-3)GalNAc
# Procedure, shortened: as §1
# [20] = target: Neu5Ac(a2-3)Gal(b1-3)GalNAc(b1-4)[Neu5Ac(a2-3)]Gal(b1-4)Glc
# Procedure, shortened: as §1
binder,measurement,setting,value
"GIINTLQKYYCRVRGGRCAVLSCLPKEEQIGKCSTRGRKCCRRKK [Beta-Defensin 3 (Homo sapiens), P81534]",glycan array binding signal (z-score),[1],-0.692
same,glycan array binding signal (z-score),[2],5.67
same,glycan array binding signal (z-score),[3],-0.449
same,glycan array binding signal (z-score),[4],3.57
same,glycan array binding signal (z-score),[5],8.21
same,glycan array binding signal (z-score),[6],-0.467
same,glycan array binding signal (z-score),Fuc(a1-4)GlcNAc,-0.369
same,glycan array binding signal (z-score),[7],-0.233
same,glycan array binding signal (z-score),Gal(b1-3)Gal,0.134
same,glycan array binding signal (z-score),[8],-0.315
same,glycan array binding signal (z-score),[9],-0.62
same,glycan array binding signal (z-score),[10],-0.348
same,glycan array binding signal (z-score),[11],-0.493
same,glycan array binding signal (z-score),[12],-0.395
same,glycan array binding signal (z-score),[13],-0.485
same,glycan array binding signal (z-score),Gal3S(b1-3)GlcNAc,0.98
same,glycan array binding signal (z-score),Gal3S(b1-4)Glc6S,4.37
same,glycan array binding signal (z-score),[14],0.062
same,glycan array binding signal (z-score),Gal3S4S(b1-4)GlcNAc,4.31
same,glycan array binding signal (z-score),Gal3S6S(b1-4)GlcNAc6S,3.11
same,glycan array binding signal (z-score),Glc(a1-4)Glc,0.053
same,glycan array binding signal (z-score),Glc(a1-6)Glc(a1-6)Glc,-0.18
same,glycan array binding signal (z-score),GlcA(b1-3)Gal,1.72
same,glycan array binding signal (z-score),[15],-0.356
same,glycan array binding signal (z-score),GlcNAc(b1-4)GlcNAc,-0.569
same,glycan array binding signal (z-score),[16],-0.463
same,glycan array binding signal (z-score),[17],-0.369
same,glycan array binding signal (z-score),[18],-0.442
same,glycan array binding signal (z-score),[19],-0.221
same,glycan array binding signal (z-score),[20],-0.555
